In all, about 39,000 compounds went through this assay and about 3,300 (8.5%) were called active. This excerpt belongs to a sample that is enriched for actives.

The test system of this test is HepG2. The experiment in a line: cytotoxicity call (relative viability < 0.9). As to conditions: 10 µM.
Regarding `O=C(C[C@@H]1CC[C@@H]2[C@H](COC[C@H](O)CN2CC2CCOCC2)O1)N1CCOCC1`, the cytotoxicity call was “inactive”.

Take `COc1ccc(S(=O)(=O)N(C)C[C@H]2OCCCC[C@@H](C)Oc3ccc(NC(=O)Nc4ccc(F)cc4)cc3C(=O)N([C@@H](C)CO)C[C@@H]2C)cc1`: the cytotoxicity call is “inactive”.

As for `Cc1noc(C)c1S(=O)(=O)N(C)C[C@H]1Oc2c(NS(=O)(=O)c3ccccc3)cccc2C(=O)N([C@@H](C)CO)C[C@H]1C`, the cytotoxicity call is “inactive”.

As for `C[C@H](CO)N1C[C@H](C)[C@@H](CN(C)Cc2ccc(Cl)c(Cl)c2)OCCCC[C@H](C)Oc2ccc(NC(=O)Nc3ccc(C(F)(F)F)cc3)cc2C1=O`, the cytotoxicity call is “active”.

Take `C[C@H](CO)N1C[C@H](C)[C@H](CN(C)Cc2ccc(-c3ccccc3)cc2)Oc2ccc(NC(=O)C3CCCCC3)cc2CC1=O`: the cytotoxicity call is “inactive”.

For `COc1ccccc1-c1cnc2c(c1)C(=O)N([C@@H](C)CO)C[C@H](C)[C@@H](CN(C)C(=O)c1ccncc1)O2`, the cytotoxicity call is “inactive”.

As for `C[C@H]1CN([C@@H](C)CO)S(=O)(=O)c2ccc(C#Cc3cccnc3)cc2O[C@@H]1CN(C)C(=O)Nc1ccc2c(c1)OCO2`, the cytotoxicity call is “inactive”.

`CN(C)c1cc(CNCC(C)(C)C)c(O)c2c1C[C@H]1C[C@H]3[C@H](N(C)C)C(=O)[C@H](C(N)=O)C(=O)[C@@]3(O)C(=O)[C@@H]1C2=O`: the cytotoxicity call is “inactive”.

Turning to `Cc1noc(C)c1NC(=O)Nc1ccc2c(c1)C(=O)N([C@@H](C)CO)C[C@H](C)[C@@H](CN(C)C(=O)Nc1ccccc1)OCCCC[C@H](C)O2`, the cytotoxicity call was “inactive”.

With `C[C@H](CO)N1C[C@H](C)[C@@H](CN(C)CC2CC2)OCCCC[C@H](C)Oc2ccc(NC(=O)Nc3cccc4ccccc34)cc2C1=O`, the cytotoxicity call is “inactive”.

In the case of `C[C@@H]1CN([C@@H](C)CO)C(=O)c2cccc(NC(=O)c3cnccn3)c2O[C@H]1CN(C)C(=O)Nc1ccc2c(c1)OCO2`, the cytotoxicity call was “inactive”.

For `C[C@H](CO)N1C[C@H](C)[C@H](CN(C)C(=O)C2CCCCC2)OCCCC[C@H](C)Oc2ccc(NC(=O)NC3CCCCC3)cc2C1=O`, the cytotoxicity call was “active”.

As for `CC(CN(C)C)CN1c2ccccc2Sc2ccccc21.O=C(O)C(O)C(O)C(=O)O` (stereo not drawn), the cytotoxicity call was “active”.

As for `C[C@@H]1CN([C@@H](C)CO)C(=O)c2cccc(NC(=O)C3CCOCC3)c2O[C@@H]1CN(C)S(=O)(=O)c1ccccc1`, the cytotoxicity call is “inactive”.

As for `CC(C)NC(=O)N(C)C[C@H]1Oc2ccc(NS(=O)(=O)c3ccccc3)cc2C(=O)N([C@@H](C)CO)C[C@H]1C`, the cytotoxicity call is “inactive”.

For the compound `CC(C)OC(=O)OCOP(=O)(CO[C@H](C)Cn1cnc2c(N)ncnc21)OCOC(=O)OC(C)C`, the cytotoxicity call is “inactive”.

Turning to `Cc1ccc(S(=O)(=O)N[C@@H](Cc2ccccc2)C(=O)NCCn2cc(-c3ccc(C(=O)NO)s3)nn2)cc1`, the cytotoxicity call was “inactive”.

As for `Cc1ccc(S(=O)(=O)N(C)C[C@@H]2OCCCC[C@@H](C)Oc3ccc(NC(=O)Nc4ccc(F)cc4)cc3C(=O)N([C@@H](C)CO)C[C@@H]2C)cc1`, the cytotoxicity call is “inactive”.

Turning to `C[C@@H]1CCCCO[C@H](CN(C)Cc2ccc(C(F)(F)F)cc2)[C@@H](C)CN([C@@H](C)CO)C(=O)c2cc(NC(=O)C3CCCCC3)ccc2O1`, the cytotoxicity call was “active”.

Take `COc1ccc(NC(=O)Nc2ccc3c(c2)C(=O)N([C@@H](C)CO)C[C@@H](C)[C@@H](CN(C)S(C)(=O)=O)O3)cc1`: the cytotoxicity call is “inactive”.

Turning to `COc1ccccc1S(=O)(=O)N[C@H]1CC[C@@H](CCNC(=O)C2CC2)O[C@H]1CO`, the cytotoxicity call was “inactive”.

Take `N=C(N)NCCCC[C@@H]1NC(=O)CCSSC[C@@H](C(N)=O)NC(=O)[C@@H]2CCCN2C(=O)[C@H](Cc2c[nH]c3ccccc23)NC(=O)[C@H](CC(=O)O)NC(=O)CNC1=O`: the cytotoxicity call was “inactive”.

In the case of `C[C@@H]1CN([C@@H](C)CO)C(=O)c2cccc(NC(=O)Nc3ccc(C(F)(F)F)cc3)c2O[C@H]1CN(C)C(=O)Nc1cccc2ccccc12`, the cytotoxicity call was “active”.

In the case of `C[C@H](CO)N1C[C@H](C)[C@H](CN(C)C(=O)Nc2cccc3ccccc23)Oc2ncc(-c3cccc(F)c3)cc2C1=O`, the cytotoxicity call was “inactive”.

Turning to `CN1CCCC1CCOC(C)(c1ccccc1)c1ccc(Cl)cc1.O=C(O)C=CC(=O)O` (stereo not drawn), the cytotoxicity call was “active”.

As to `CO[C@H]1CN(C)C(=O)c2cc(NC(=O)C3CCOCC3)ccc2OC[C@@H](C)N(Cc2cccnc2)C[C@@H]1C`, the cytotoxicity call was “inactive”.

With `C[C@H](CO)N1C[C@H](C)[C@H](CN(C)Cc2ccc(Oc3ccccc3)cc2)Oc2c(NC(=O)NC3CCCCC3)cccc2C1=O`, the cytotoxicity call was “active”.

Regarding `O=C(O)CN(CCN(CC(=O)O)CC(=O)O)CCN(CC(=O)O)CC(=O)O`, the cytotoxicity call is “inactive”.

Take `O=C(C[C@H]1C=C[C@H](NC(=O)c2ccncc2)[C@H](CO)O1)NCc1ccncn1`: the cytotoxicity call was “inactive”.

As for `C[C@H]1CN([C@@H](C)CO)C(=O)c2cc(NC(=O)Cc3cn(C)c4ccccc34)ccc2O[C@@H]1CN(C)Cc1ccc(C(=O)Nc2ccccc2N)cc1`, the cytotoxicity call is “inactive”.

Consider `C[C@@H]1CN([C@@H](C)CO)C(=O)c2cc(NC(=O)Nc3ccc(C(F)(F)F)cc3)ccc2O[C@@H]1CN(C)C(=O)Nc1ccc(F)cc1`, for which the cytotoxicity call is “active”.

As to `C[C@H]1CN([C@@H](C)CO)C(=O)Cc2cc(NC(=O)CCCCCC(=O)Nc3ccccc3N)ccc2O[C@@H]1CN(C)Cc1ccc(Oc2ccccc2)cc1`, the cytotoxicity call is “inactive”.

For the compound `C[C@H](CO)N1C[C@H](C)[C@H](CN(C)Cc2ccccc2)OCCCC[C@H](C)Oc2ccc(NC(=O)Nc3ccc(F)cc3)cc2C1=O`, the cytotoxicity call is “active”.

As for `NCC[C@H]1CC[C@H](NC(=O)Nc2ccc(F)cc2)[C@H](CO)O1`, the cytotoxicity call is “inactive”.

For the compound `CCOc1ccnc2c1c(=O)n(CC(N)=O)c(=O)n2C`, the cytotoxicity call was “inactive”.

Regarding `Cc1noc(C)c1NC(=O)Nc1ccc2c(c1)CC(=O)N([C@H](C)CO)C[C@H](C)[C@@H](CN(C)S(=O)(=O)c1cccs1)O2`, the cytotoxicity call was “inactive”.

Regarding `Cc1noc(C)c1NC(=O)N(C)C[C@H]1Oc2ccc(NC(=O)NC(C)C)cc2C(=O)N([C@H](C)CO)C[C@H]1C`, the cytotoxicity call is “inactive”.

With `CN1C(=O)c2cc(NC(=O)Nc3ccccc3F)ccc2OC[C@@H]2O[C@H](CC(=O)NCc3ccc(-c4ccccc4)cc3)CC[C@@H]21`, the cytotoxicity call was “inactive”.

As for `Cc1ccc(S(=O)(=O)Nc2ccc3c(c2)C(=O)N([C@H](C)CO)C[C@H](C)[C@H](CN(C)Cc2ccc(C(F)(F)F)cc2)OCCCC[C@H](C)O3)cc1`, the cytotoxicity call is “inactive”.

Consider `CC(C)NC(=O)Nc1ccc2c(c1)CC(=O)N([C@@H](C)CO)C[C@@H](C)[C@@H](CN(C)S(=O)(=O)c1ccccc1)O2`, for which the cytotoxicity call was “inactive”.

In the case of `Nc1ccn([C@@H]2C[C@@H](O)[C@H](CO)O2)c(=O)n1`, the cytotoxicity call was “inactive”.

As to `O=C(CCCCCNC(=O)OCc1ccc(CO[C@H]2C[C@@H](C3CCCCC3)C=C(C(=O)N3CCN(Cc4ccccc4)CC3)O2)cc1)NO`, the cytotoxicity call is “inactive”.

For the compound `C[C@H](CO)N1C[C@H](C)[C@@H](CN(C)C(=O)Cc2cccnc2)Oc2ncc(C#Cc3ccccc3F)cc2C1=O`, the cytotoxicity call is “inactive”.

Take `CC(C)NC(=O)[C@@]1(C)c2ccccc2C(=O)N(Cc2cc(C(F)(F)F)cc(C(F)(F)F)c2)[C@H]1c1ccc(CO)cc1`: the cytotoxicity call is “inactive”.

For `C[C@H](CO)N1C[C@H](C)[C@H](CN(C)C(=O)Nc2ccc(F)cc2)OCCCC[C@H](C)Oc2ccc(NC(=O)C3CCCCC3)cc2C1=O`, the cytotoxicity call is “inactive”.

For the compound `CCN1CCN(C(=O)CN2C(=O)c3ccccc3S2(=O)=O)CC1`, the cytotoxicity call is “inactive”.

As to `C[C@H]1CN([C@@H](C)CO)C(=O)Cc2cc(NC(=O)Nc3ccc(F)cc3)ccc2O[C@@H]1CN(C)CC1CCCCC1`, the cytotoxicity call was “active”.

With `C[C@@H]1CCCCO[C@@H](CN(C)Cc2ccc(Cl)c(Cl)c2)[C@@H](C)CN([C@@H](C)CO)C(=O)c2cc(NC(=O)Nc3ccccc3)ccc2O1`, the cytotoxicity call is “inactive”.

For `C[n+]1c2cc(N)ccc2cc2ccc(N)cc21.[Cl-]`, the cytotoxicity call was “active”.

Regarding `C[C@@H]1CCCCO[C@@H](CN(C)S(=O)(=O)c2cccs2)[C@@H](C)CN([C@H](C)CO)C(=O)c2cc(NS(=O)(=O)c3ccc(Cl)cc3)ccc2O1`, the cytotoxicity call was “inactive”.

For `O=C(NO)c1ccc(C(=O)N/N=C/[C@H](O)[C@H](O)[C@@H](O)[C@@H](O)CO)cc1`, the cytotoxicity call is “inactive”.

For `CC1(C)CCC(c2ccc(Cl)cc2)=C(CN2CCN(c3ccc(C(=O)NS(=O)(=O)c4ccc(N[C@H](CCN5CCOCC5)CSc5ccccc5)c(S(=O)(=O)C(F)(F)F)c4)cc3)CC2)C1`, the cytotoxicity call was “active”.

On to `C[C@H](CO)N1C[C@H](C)[C@@H](CN(C)C(=O)Cc2ccccc2)OCCCC[C@H](C)Oc2ccc(NC(=O)Cc3ccccc3)cc2C1=O`, for which the cytotoxicity call is “inactive”.

As to `Cc1ccc(S(=O)(=O)N(C)C[C@H]2Oc3c(NS(=O)(=O)c4cccs4)cccc3C(=O)N([C@H](C)CO)C[C@H]2C)cc1`, the cytotoxicity call is “inactive”.

In the case of `C[C@@H]1CN([C@@H](C)CO)S(=O)(=O)c2ccc(C#CCC3CCCC3)cc2O[C@H]1CN(C)C(=O)c1cnccn1`, the cytotoxicity call is “inactive”.

On to `C[C@@H]1CN([C@H](C)CO)C(=O)c2cc(NC(=O)Nc3cccc4ccccc34)ccc2O[C@H]1CN(C)CC1CCCCC1`, for which the cytotoxicity call was “active”.

Take `C[C@@H]1CN([C@@H](C)CO)S(=O)(=O)c2ccc(Br)cc2O[C@H]1CN(C)C(=O)c1ccccc1F`: the cytotoxicity call was “inactive”.

For `COc1c2ccoc2cc2oc(=O)ccc12`, the cytotoxicity call was “inactive”.

As to `COCC#Cc1cnc2c(c1)C(=O)N([C@@H](C)CO)C[C@@H](C)[C@H](CN(C)C(=O)CCN1CCCCC1)O2`, the cytotoxicity call is “inactive”.

As for `CN(C)CCOC(=O)COc1ccc(Cl)cc1.Cl`, the cytotoxicity call was “inactive”.

For `C[C@@H]1CCCCO[C@H](CN(C)Cc2ccc(Cl)c(Cl)c2)[C@@H](C)CN([C@@H](C)CO)C(=O)c2cc(NS(C)(=O)=O)ccc2O1`, the cytotoxicity call was “inactive”.

Consider `COc1ccc(S(=O)(=O)N(C)C[C@H]2OCCCC[C@@H](C)Oc3ccc(NC(=O)C4CCCCC4)cc3C(=O)N([C@H](C)CO)C[C@H]2C)cc1`, for which the cytotoxicity call is “inactive”.

As to `O=C(O)COCC(=O)NCc1ccco1`, the cytotoxicity call is “inactive”.

Regarding `COc1ccccc1-c1ccc2c(c1)O[C@H](CN(C)CC1CCOCC1)[C@H](C)CN([C@@H](C)CO)S2(=O)=O`, the cytotoxicity call was “inactive”.

For `C[C@@H]1CN([C@H](C)CO)C(=O)c2cc(NC(=O)Nc3cccc4ccccc34)ccc2O[C@H]1CN(C)Cc1ccncc1`, the cytotoxicity call is “inactive”.

Take `CN1CCN(C(=O)C[C@@H]2C=C[C@H](NC(=O)Nc3ccccc3F)[C@H](CO)O2)CC1`: the cytotoxicity call was “inactive”.

On to `Cc1ccc(S(=O)(=O)N(C)C[C@@H]2Oc3c(NC(=O)c4ccncc4)cccc3C(=O)N([C@H](C)CO)C[C@H]2C)cc1`, for which the cytotoxicity call is “inactive”.

Turning to `C[C@@H]1CN([C@H](C)CO)C(=O)Cc2cc(NC(=O)Nc3cccc4ccccc34)ccc2O[C@@H]1CN(C)Cc1ccc2c(c1)OCO2`, the cytotoxicity call was “active”.

The values above are taken from the antibiotic and cytotoxicity screens of Wong et al. (2023).
